Assay results as given in PubChem BioAssay AID1159580 (chemical genetic matrix, 2015).
Several values for one entry are separate records, joined by “and”; a condition that tells them apart may be missing. Equal entries are not always repeated. In all, about 5,500 compounds went through this assay and about 2,000 (36%) were called active. Another 18% or so got no clear call; they are omitted. Rule as the data show it: active = normalized growth mostly below about 0.91 (no sharp cut-off); inconclusive = no clear call, values can overlap the other calls; inactive = mostly above about 0.92. The list shows a part of the results.

Assay: chemical genetic growth profiling, strain panel (AID 1159580);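 also: tested at 20 µM; growth read once vehicle control cultures reached saturation at 30 °C; 1 = growth at the plate median or of vehicle wells; lower values mean less growth of the strain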
Conditions: S. cerevisiae deletion strains, growth OD

Measured: normalized growth

COc1cc2c(cc1OC)C(=O)OC2
inactive: locus YAL013W, strain DEP1, hits give low values 1 | locus YAL021C, strain ccr4, hits give low values 0.998 | locus YAL026C, strain drs2, hits give low values 1.01 | locus YAL030W, strain snc1, hits give low values 0.981 | locus YBL061C, strain skt5, hits give low values 0.988 | locus YBR009C, strain hhf1, hits give low values 0.992 | locus YBR021W, strain FUR4, hits give low values 0.999 | locus YBR023C, strain chs3, hits give low values 0.993 | locus YBR171W, strain sec66, hits give low values 0.998 | locus YBR229C, strain ROT2, hits give low values 1.01 | locus YBR231C, strain swc5, hits give low values 0.98 | locus YBR279W, strain paf1, hits give low values 0.997 | locus YCL011C, strain gbp2, hits give low values 0.99 | locus YCL016C, strain dcc1, hits give low values 0.987 | locus YCL029C, strain bik1, hits give low values 1.01 | locus YCL061C, strain MRC1, hits give low values 0.999 | locus YCL069W, strain vba3, hits give low values 1 | locus YCR088W, strain abp1, hits give low values 0.994 | locus YDL005C, strain med2, hits give low values 0.988 | locus YDL035C, strain GPR1, hits give low values 1.02 | locus YDL040C, strain nat1, hits give low values 0.985 | locus YDL074C, strain BRE1, hits give low values 0.985 | locus YDL101C, strain DUN1, hits give low values 1.01 | locus YDL134C, strain PPH21, hits give low values 0.999 | locus YDL185W, strain tfp1, hits give low values 1.01 | locus YDL192W, strain arf1, hits give low values 1 | locus YDR001C, strain nth1, hits give low values 1.01 | locus YDR069C, strain doa4, hits give low values 0.994 | locus YDR101C, strain arx1, hits give low values 0.994 | locus YDR137W, strain rgp1, hits give low values 0.967 | locus YDR150W, strain NUM1, hits give low values 1 | locus YDR159W, strain sac3, hits give low values 1.01 | locus YDR162C, strain NBP2, hits give low values 0.985 | locus YDR195W, strain ref2 1 | locus YDR297W, strain sur2, hits give low values 0.998 | locus YDR318W, strain mcm21, hits give low values 1.02 | locus YDR334W, strain swr1, hits give low values 0.976 | locus YDR335W, strain msn5, hits give low values 1 | locus YDR388W, hits give low values 1.01 | locus YDR392W, strain spt3, hits give low values 0.997 | locus YDR502C, strain sam2, hits give low values 0.983 | locus YEL003W, strain gim4, hits give low values 0.999 | locus YEL037C, strain rad23, hits give low values 0.994 | locus YEL061C, strain CIN8 (second series), hits give low values 1.01 | locus YEL061C, strain CIN8, hits give low values 1 | locus YER015W, strain faa2, hits give low values 0.988 | locus YER016W, strain bim1, hits give low values 0.999 | locus YER110C, hits give low values 1.01 | locus YER111C, strain swi4, hits give low values 0.996 | locus YER155C, strain BEM2 (second series), hits give low values 0.992 | locus YER155C, strain BEM2, hits give low values 1.01 | locus YER167W, strain BCK2, hits give low values 1.03 | locus YFR010W, strain ubp6, hits give low values 0.989 | locus YGL078C, strain dbp3, hits give low values 0.984 | locus YGL086W, strain mad1, hits give low values 1.03 | locus YGL167C, strain pmr1, hits give low values 0.984 | locus YGL173C, strain kem1, hits give low values 0.983 | locus YGL227W, strain vid30, hits give low values 0.998 | locus YGL240W, strain doc1, hits give low values 1.03 | locus YGL248W, strain PDE1, hits give low values 1.01 | locus YGL253W, strain hxk2, hits give low values 0.993 | locus YGR078C, strain PAC10, hits give low values 0.987 | locus YGR135W, strain pre9, hits give low values 0.961 | locus YGR229C, strain SMI1, hits give low values 0.999 | locus YGR252W, strain gcn5, hits give low values 1.06 | locus YHR013C, strain ard1, hits give low values 0.988 | locus YHR027C, strain rpn1, hits give low values 1 | locus YHR030C, strain SLT2, hits give low values 1.01 and 0.973 | locus YHR079C, strain IRE1 (second series), hits give low values 1.01 | locus YHR079C, strain IRE1, hits give low values 0.984 | locus YHR094C, strain hxt1, hits give low values 0.999 | locus YHR129C, strain ARP1, hits give low values 1.01 | locus YHR142W, strain chs7, hits give low values 0.972 | locus YHR200W, strain rpn10, hits give low values 1 | locus YIL066C, strain RNR3, hits give low values 1.02 | locus YIL073C, strain SPO22, hits give low values 1.06 | locus YIL125W, strain kgd1, hits give low values 0.99 | locus YIR030C, strain dcg1, hits give low values 0.999 | locus YJL092W, strain hpr5, hits give low values 0.999 | locus YJL095W, strain BCK1 (second series), hits give low values 0.991 | locus YJL095W, strain BCK1, hits give low values 0.996 and 0.98 | locus YJL115W, strain asf1, hits give low values 1 | locus YJL129C, strain trk1, hits give low values 1.03 | locus YJL134W, strain LCB3, hits give low values 1 | locus YJL154C, strain vps35, hits give low values 0.988 | locus YJL164C, strain tpk1, hits give low values 0.996 | locus YJL166W, strain qcr8, hits give low values 0.981 | locus YJL168C, strain set2, hits give low values 1.01 | locus YJL187C, strain SWE1 (second series), hits give low values 1 | locus YJR043C, strain POL32, hits give low values 1.03 | locus YJR066W, strain TOR1, hits give low values 0.977
